# Results published in PMC7862700, “An all-to-all approach to the identification of sequence-specific readers for epigenetic DNA modifications on cytosine”.
# Tests used:
# Test in all cases: DAPPL (digital affinity profiling via proximity ligation, sequencing); 10 mM Tris-HCl pH 7.5, 50 mM NaCl, 1 mM DTT, 4% glycerol, room temperature, 30 min; GST-TFs on glutathione beads, 16-mer random dsDNA library, 0.1% formaldehyde crosslink after washing; high values mean tight binding
# FEV = target: T1, FEV (Homo sapiens, UniProt Q99581 1-238); settings: protein: recombinant; tags: N-terminal GST; dsDNA, one strand shown
# T1 sequence: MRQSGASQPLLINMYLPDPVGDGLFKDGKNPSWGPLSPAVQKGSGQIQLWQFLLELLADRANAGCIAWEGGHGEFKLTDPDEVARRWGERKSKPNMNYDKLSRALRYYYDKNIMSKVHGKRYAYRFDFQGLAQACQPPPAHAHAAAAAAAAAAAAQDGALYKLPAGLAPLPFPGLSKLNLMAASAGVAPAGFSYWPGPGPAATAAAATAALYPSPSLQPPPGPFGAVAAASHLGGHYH
# Method in brief: (§1)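 Human transcription factors were made in yeast as GST fusions, captured on glutathione beads and barcoded with DNA. With a tag-only sample included, the pool was incubated with 200 nmole of a random double-stranded 16-mer DNA library in Tris/NaCl/DTT/glycerol buffer at room temperature for 30 min, then crosslinked with 0.1% formaldehyde after washing, ligated by proximity, amplified and sequenced. For binding signal, each hexamer's read frequency for a factor is divided by its frequency for the tag-only sample.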
# ETV5 = ETV5 (Homo sapiens, UniProt P41161 1-510); settings: protein: recombinant; tags: N-terminal GST; dsDNA, one strand shown
# Method in brief: as §1
# HSF1 = HSF1 (Homo sapiens, UniProt Q00613 1-529); settings: protein: recombinant; tags: N-terminal GST; chain copies: 3; dsDNA, one strand shown
# Method in brief: as §1
# SPIC = target: T2, SPIC (Homo sapiens, UniProt Q8N5J4 1-248); settings: protein: recombinant; tags: N-terminal GST; dsDNA, one strand shown
# T2 sequence: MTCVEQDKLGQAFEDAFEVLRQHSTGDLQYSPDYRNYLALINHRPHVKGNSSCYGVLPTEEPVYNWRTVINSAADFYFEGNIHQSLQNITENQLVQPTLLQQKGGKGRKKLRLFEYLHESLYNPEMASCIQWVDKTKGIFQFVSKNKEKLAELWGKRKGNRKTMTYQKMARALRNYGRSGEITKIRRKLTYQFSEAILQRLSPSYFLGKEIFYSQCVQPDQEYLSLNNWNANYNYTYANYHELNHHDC
# Method in brief: as §1
# ELF4 = ELF4 (Homo sapiens, UniProt Q99607 1-663); settings: protein: recombinant; tags: N-terminal GST; dsDNA, one strand shown
# Method in brief: as §1
# ELK4 = target: T3, ELK4 (Homo sapiens, UniProt P28324-2 1-405); settings: protein: recombinant; tags: N-terminal GST; dsDNA, one strand shown
# T3 sequence: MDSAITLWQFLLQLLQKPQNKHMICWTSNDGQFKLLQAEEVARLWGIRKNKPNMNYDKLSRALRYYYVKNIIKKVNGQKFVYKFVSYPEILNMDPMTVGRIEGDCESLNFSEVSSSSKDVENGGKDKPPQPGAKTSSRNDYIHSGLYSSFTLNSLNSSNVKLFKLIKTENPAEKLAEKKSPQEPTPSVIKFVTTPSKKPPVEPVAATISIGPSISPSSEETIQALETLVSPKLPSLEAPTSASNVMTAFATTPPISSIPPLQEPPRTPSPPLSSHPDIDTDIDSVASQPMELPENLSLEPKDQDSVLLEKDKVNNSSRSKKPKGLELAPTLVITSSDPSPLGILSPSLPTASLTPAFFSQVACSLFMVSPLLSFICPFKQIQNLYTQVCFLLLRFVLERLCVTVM
# Method in brief: as §1
# ETV2 = target: T4, ETV2 (Homo sapiens, UniProt O00321 1-342); settings: protein: recombinant; tags: N-terminal GST; dsDNA, one strand shown
# T4 sequence: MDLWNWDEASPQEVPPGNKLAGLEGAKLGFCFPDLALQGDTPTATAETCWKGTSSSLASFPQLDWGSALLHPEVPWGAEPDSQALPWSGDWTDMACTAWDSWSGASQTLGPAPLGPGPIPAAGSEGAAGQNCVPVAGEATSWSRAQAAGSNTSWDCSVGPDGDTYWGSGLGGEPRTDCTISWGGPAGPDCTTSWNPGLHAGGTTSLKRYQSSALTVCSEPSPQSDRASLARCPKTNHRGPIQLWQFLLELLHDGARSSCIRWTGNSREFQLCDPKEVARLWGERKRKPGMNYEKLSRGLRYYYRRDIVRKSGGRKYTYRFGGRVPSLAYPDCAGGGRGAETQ
# Method in brief: as §1
# ELF3 = target: T5, ELF3 (Homo sapiens, UniProt P78545 1-371); settings: protein: recombinant; tags: N-terminal GST; dsDNA, one strand shown
# T5 sequence: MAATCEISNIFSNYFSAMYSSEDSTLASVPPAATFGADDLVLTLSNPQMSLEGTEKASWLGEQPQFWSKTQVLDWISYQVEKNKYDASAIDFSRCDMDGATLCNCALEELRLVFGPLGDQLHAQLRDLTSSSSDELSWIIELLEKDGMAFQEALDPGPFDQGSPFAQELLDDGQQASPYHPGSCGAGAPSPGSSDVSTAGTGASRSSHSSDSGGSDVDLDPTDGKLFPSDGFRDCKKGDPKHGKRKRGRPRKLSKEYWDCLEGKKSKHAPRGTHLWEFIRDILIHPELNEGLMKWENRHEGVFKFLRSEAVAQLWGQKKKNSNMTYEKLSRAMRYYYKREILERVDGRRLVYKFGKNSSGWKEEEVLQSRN
# Method in brief: as §1
# CRX = CRX (Homo sapiens, UniProt O43186 1-299); settings: protein: recombinant; tags: N-terminal GST; dsDNA, one strand shown
# Method in brief: as §1
# ETV1 = ETV1 (Homo sapiens, UniProt P50549 1-477); settings: protein: recombinant; tags: N-terminal GST; dsDNA, one strand shown
# Method in brief: as §1
# ERF = target: T6, ERF (Homo sapiens, UniProt P50548 1-548); settings: protein: recombinant; tags: N-terminal GST; dsDNA, one strand shown
# T6 sequence: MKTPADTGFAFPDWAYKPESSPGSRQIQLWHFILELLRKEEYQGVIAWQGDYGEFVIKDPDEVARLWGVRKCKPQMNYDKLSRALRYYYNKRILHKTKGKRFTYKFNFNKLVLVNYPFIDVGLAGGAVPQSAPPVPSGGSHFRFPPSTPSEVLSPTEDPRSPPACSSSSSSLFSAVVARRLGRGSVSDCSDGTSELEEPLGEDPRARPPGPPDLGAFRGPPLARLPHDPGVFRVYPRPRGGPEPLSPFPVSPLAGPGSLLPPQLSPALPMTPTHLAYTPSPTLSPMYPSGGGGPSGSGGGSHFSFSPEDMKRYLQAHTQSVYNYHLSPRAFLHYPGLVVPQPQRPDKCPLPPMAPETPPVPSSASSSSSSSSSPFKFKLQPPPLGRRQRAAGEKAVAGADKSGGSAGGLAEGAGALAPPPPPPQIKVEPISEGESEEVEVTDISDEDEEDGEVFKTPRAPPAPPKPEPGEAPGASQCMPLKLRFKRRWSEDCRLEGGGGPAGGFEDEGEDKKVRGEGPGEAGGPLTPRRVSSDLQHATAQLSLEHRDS
# Method in brief: as §1
# ETV3L = target: T7, ETV3L (Homo sapiens, UniProt Q6ZN32 1-361); settings: protein: recombinant; tags: N-terminal GST; dsDNA, one strand shown
# T7 sequence: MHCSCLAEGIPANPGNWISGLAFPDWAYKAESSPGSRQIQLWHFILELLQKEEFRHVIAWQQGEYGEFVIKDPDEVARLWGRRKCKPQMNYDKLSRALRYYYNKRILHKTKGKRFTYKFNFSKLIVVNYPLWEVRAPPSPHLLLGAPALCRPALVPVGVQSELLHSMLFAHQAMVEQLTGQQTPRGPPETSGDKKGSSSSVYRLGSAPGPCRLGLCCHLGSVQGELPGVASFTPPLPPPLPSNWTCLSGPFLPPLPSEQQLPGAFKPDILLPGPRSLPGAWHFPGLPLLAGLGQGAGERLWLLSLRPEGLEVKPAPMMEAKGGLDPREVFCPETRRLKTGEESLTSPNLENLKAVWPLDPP
# Method in brief: as §1
# ETS2 = target: T8, ETS2 (Homo sapiens, UniProt P15036 1-469); settings: protein: recombinant; tags: N-terminal GST; dsDNA, one strand shown
# T8 sequence: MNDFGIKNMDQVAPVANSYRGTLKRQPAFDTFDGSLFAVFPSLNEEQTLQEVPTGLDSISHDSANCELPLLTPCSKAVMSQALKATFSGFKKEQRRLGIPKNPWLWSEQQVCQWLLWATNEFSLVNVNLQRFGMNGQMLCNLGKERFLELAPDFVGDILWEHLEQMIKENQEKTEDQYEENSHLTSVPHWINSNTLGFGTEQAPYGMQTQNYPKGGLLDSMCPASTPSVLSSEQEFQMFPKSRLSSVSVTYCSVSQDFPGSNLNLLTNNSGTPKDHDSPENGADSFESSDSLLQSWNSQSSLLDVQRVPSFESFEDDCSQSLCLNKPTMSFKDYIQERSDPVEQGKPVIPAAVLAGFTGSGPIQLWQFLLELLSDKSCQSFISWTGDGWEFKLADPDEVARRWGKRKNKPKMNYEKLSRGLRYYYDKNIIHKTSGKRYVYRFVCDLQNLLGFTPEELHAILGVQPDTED
# Method in brief: as §1
# SPDEF = target: T9, SPDEF (Homo sapiens, UniProt O95238 1-335); settings: protein: recombinant; tags: N-terminal GST; dsDNA, one strand shown
# T9 sequence: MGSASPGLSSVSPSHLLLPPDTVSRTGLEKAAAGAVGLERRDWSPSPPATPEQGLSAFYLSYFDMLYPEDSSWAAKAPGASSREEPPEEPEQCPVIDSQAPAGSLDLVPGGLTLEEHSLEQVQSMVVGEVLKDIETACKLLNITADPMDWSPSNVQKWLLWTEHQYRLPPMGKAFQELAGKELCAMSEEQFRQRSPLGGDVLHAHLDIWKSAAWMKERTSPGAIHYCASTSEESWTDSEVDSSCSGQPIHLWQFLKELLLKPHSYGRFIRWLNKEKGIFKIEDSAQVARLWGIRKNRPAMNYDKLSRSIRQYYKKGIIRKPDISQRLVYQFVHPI
# Method in brief: as §1
# ETV7 = target: T10, ETV7 (Homo sapiens, UniProt Q9Y603 1-341); settings: protein: recombinant; tags: N-terminal GST; dsDNA, one strand shown
# T10 sequence: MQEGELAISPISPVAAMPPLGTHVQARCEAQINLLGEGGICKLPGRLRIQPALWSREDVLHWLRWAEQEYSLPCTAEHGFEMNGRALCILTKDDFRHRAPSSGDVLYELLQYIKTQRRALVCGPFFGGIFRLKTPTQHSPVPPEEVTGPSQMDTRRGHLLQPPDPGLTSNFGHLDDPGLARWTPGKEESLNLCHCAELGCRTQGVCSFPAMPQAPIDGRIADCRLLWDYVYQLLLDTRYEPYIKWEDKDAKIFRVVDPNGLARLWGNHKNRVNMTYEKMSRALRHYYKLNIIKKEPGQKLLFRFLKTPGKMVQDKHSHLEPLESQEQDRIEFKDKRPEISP
# Method in brief: as §1
# ELF5 = target: T11, ELF5 (Homo sapiens, UniProt Q9UKW6-2 1-255); settings: protein: recombinant; tags: N-terminal GST; dsDNA, one strand shown
# T11 sequence: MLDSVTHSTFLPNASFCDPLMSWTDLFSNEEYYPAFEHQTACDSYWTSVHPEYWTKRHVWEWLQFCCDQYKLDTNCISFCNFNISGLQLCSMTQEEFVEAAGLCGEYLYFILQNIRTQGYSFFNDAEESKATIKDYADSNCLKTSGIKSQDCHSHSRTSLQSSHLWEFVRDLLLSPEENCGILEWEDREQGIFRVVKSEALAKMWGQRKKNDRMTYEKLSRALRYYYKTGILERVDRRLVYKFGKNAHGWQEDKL
# Method in brief: as §1
# ETV3 = target: T12, ETV3 (Homo sapiens, UniProt P41162-2 1-143); settings: protein: recombinant; tags: N-terminal GST; dsDNA, one strand shown
# T12 sequence: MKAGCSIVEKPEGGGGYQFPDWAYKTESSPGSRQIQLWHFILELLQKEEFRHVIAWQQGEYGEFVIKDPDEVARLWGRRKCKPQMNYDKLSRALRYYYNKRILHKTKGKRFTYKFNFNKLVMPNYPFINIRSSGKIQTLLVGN
# Method in brief: as §1
# ETV6 = ETV6 (Homo sapiens, UniProt P41212 1-452); settings: protein: recombinant; tags: N-terminal GST; dsDNA, one strand shown
# Method in brief: as §1
# ETV1, sequence (P50549 whole entry): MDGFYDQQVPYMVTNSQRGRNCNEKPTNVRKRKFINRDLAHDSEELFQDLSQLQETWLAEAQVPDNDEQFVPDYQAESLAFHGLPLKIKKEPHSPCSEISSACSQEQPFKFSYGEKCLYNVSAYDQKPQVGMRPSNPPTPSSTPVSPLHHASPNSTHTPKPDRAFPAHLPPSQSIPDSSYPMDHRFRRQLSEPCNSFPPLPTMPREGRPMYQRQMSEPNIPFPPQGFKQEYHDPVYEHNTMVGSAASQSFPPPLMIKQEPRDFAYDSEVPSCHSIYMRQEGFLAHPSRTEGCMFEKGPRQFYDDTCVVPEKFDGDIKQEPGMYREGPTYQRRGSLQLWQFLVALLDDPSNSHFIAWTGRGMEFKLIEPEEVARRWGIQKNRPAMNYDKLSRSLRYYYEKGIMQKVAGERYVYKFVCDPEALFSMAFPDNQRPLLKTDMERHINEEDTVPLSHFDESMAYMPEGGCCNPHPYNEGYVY
# ETV6, sequence (P41212 whole entry): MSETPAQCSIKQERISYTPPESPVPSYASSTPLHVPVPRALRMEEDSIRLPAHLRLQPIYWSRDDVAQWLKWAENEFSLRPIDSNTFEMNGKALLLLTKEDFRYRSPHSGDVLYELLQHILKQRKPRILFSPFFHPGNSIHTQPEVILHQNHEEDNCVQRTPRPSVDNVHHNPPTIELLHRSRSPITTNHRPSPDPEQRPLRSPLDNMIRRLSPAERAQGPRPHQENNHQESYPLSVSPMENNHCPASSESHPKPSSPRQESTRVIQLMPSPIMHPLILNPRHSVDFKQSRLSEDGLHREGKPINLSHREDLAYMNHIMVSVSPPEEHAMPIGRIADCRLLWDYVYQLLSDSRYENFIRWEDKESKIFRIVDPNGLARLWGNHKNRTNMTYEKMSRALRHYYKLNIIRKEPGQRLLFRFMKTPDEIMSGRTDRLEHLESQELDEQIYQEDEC
# ELF4, sequence (Q99607 whole entry): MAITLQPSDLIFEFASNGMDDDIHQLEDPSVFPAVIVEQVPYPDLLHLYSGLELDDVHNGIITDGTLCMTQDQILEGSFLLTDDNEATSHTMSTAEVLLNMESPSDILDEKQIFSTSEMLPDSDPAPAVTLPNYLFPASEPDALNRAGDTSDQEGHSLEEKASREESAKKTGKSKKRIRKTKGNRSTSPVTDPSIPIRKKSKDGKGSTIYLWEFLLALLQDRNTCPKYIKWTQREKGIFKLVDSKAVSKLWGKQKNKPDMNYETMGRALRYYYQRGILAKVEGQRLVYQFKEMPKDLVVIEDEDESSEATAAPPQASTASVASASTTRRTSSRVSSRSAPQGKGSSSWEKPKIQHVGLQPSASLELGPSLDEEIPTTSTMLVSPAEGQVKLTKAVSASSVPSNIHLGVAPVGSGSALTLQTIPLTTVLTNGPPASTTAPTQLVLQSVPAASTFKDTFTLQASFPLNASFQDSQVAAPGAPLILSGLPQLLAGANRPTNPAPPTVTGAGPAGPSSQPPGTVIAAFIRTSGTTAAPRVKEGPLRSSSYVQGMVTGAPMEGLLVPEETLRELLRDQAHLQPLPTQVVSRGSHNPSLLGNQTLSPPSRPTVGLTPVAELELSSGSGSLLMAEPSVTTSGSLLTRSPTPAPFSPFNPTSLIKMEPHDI
# CRX, sequence (O43186 whole entry): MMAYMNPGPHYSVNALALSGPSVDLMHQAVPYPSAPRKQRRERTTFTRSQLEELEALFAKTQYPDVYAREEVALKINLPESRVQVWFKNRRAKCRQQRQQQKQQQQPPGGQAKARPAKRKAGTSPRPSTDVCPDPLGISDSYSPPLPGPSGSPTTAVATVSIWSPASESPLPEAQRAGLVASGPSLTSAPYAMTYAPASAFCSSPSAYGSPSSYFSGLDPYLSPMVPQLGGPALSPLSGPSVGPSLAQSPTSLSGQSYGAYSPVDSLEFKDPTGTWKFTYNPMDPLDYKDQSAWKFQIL
# HSF1, sequence (Q00613 whole entry): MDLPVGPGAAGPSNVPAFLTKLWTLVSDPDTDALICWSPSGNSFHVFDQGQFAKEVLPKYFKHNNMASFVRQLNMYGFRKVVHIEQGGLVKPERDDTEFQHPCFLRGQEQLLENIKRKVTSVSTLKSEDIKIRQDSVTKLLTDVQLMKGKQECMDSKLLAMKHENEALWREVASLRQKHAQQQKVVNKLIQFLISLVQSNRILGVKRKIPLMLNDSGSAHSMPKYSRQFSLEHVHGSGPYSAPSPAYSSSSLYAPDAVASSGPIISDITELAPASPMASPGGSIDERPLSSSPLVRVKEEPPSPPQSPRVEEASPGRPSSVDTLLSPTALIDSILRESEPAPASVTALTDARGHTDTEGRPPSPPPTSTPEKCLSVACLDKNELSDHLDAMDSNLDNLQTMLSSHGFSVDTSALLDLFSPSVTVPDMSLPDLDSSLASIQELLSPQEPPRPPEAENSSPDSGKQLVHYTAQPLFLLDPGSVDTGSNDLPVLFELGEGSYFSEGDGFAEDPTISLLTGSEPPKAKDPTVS
# ETV5, sequence (P41161 whole entry): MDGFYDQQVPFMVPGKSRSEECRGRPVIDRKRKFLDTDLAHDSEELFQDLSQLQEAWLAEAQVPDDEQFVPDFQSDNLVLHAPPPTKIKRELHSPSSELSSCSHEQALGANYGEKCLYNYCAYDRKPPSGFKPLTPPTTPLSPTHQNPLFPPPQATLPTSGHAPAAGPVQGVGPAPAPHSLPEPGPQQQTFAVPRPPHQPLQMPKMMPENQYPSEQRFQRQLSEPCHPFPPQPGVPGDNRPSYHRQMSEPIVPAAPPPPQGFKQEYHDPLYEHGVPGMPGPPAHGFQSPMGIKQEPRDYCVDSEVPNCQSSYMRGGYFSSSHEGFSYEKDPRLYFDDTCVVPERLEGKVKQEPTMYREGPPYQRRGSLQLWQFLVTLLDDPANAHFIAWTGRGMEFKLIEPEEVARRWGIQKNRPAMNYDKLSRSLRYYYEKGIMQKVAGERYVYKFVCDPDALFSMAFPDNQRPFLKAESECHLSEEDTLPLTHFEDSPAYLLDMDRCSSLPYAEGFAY
sequence,measurement,setting,value
CTTCAG,binding signal,FEV,"1.26 fold enrichment (6-mer frequency, TF over GST control)"
same,binding signal,ETV5,"1.21 fold enrichment (6-mer frequency, TF over GST control)"
same,binding signal,HSF1,"1.23 fold enrichment (6-mer frequency, TF over GST control)"
same,binding signal,SPIC,"1.26 fold enrichment (6-mer frequency, TF over GST control)"
same,binding signal,ELF4,"1.34 fold enrichment (6-mer frequency, TF over GST control)"
same,binding signal,ELK4,"1.41 fold enrichment (6-mer frequency, TF over GST control)"
same,binding signal,ETV2,"1.23 fold enrichment (6-mer frequency, TF over GST control)"
same,binding signal,ELF3,"1.39 fold enrichment (6-mer frequency, TF over GST control)"
same,binding signal,CRX,"1.16 fold enrichment (6-mer frequency, TF over GST control)"
same,binding signal,ETV1,"1.33 fold enrichment (6-mer frequency, TF over GST control)"
same,binding signal,ERF,"1.27 fold enrichment (6-mer frequency, TF over GST control)"
same,binding signal,ETV3L,"1.26 fold enrichment (6-mer frequency, TF over GST control)"
same,binding signal,ETS2,"1.33 fold enrichment (6-mer frequency, TF over GST control)"
same,binding signal,SPDEF,"1.34 fold enrichment (6-mer frequency, TF over GST control)"
same,binding signal,ETV7,"1.29 fold enrichment (6-mer frequency, TF over GST control)"
same,binding signal,ELF5,"1.35 fold enrichment (6-mer frequency, TF over GST control)"
same,binding signal,ETV3,"1.17 fold enrichment (6-mer frequency, TF over GST control)"
same,binding signal,ETV6,"1.37 fold enrichment (6-mer frequency, TF over GST control)"
